Measurements from PubChem BioAssay (NCATS).
Results filed as inconclusive are left out. Calls of active or inactive are those of the source. Calls follow the shape of the dose curve; as a rule, active = well fitted curve in the direction sought with a large enough effect; inconclusive = small, poorly fitted or top-dose-only effect, or another doubt; inactive = no such curve, though single readings can be large; an effect the other way counts as inactive or inconclusive.

How the values were obtained:
[1] = target: Glutathione peroxidase 1 (Homo sapiens) (UniProt P07203); assay: Primary qHTS Assay for Inhibitors of Recombinant Selenoprotein Glutathione Peroxidase 1 (GPX1) (AID 1845191); also: nearly all actives have a fitted effect of over 65% in size; as to activity, negative = inhibition: % is scaled to controls: 0 for no effect and ±100 for the full control effect
Sequence of Glutathione peroxidase 1 (Homo sapiens) (P07203 whole entry, looked up): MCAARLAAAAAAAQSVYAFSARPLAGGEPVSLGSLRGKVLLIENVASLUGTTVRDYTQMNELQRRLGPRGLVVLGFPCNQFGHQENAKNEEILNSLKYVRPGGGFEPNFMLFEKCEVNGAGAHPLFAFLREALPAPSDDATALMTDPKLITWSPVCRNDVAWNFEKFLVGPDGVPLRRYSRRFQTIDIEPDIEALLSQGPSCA
How it was run: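 GPX1 10 nM, GR 100 nM, GSH 1 mM, NADPH 0.5 mM, CHP 0.5 mM (final). 30-min cpd preincubation, RT. Ex340/Em450 read t=0, t=15 min.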

[2] = target: Phospholipid hydroperoxide glutathione peroxidase GPX4 (Homo sapiens) (UniProt P36969); assay: Primary qHTS Assay for Inhibitors of Recombinant Selenoprotein Glutathione Peroxidase 4 (GPX4) (AID 1845192); also: nearly all actives have a fitted effect of over 65% in size; as to activity change, negative = inhibition: series mostly up to about 50 µM; % is scaled to controls: 0 for no effect and ±100 for the full control effect
Sequence of Phospholipid hydroperoxide glutathione peroxidase GPX4 (Homo sapiens) (P36969 whole entry, looked up): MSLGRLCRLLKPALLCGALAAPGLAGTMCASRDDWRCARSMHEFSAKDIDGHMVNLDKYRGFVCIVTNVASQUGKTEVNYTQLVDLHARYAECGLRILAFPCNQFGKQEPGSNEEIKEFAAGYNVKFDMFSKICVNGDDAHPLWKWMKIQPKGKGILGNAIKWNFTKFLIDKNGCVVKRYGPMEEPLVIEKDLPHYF
How it was run: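 qHTS, GR-coupled: GPX4 200 nM + cpd 30 min RT → GSH 1 mM, NADPH 0.5 mM, GR 100 nM → CHP 0.5 mM start; fluor 340/450 at t0 and t15 min; no-enzyme wells as control.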

[3] = target: Luciferin 4-monooxygenase (Photinus pyralis) (UniProt P08659); assay: Primary firefly luciferase (FLuc) qHTS assay for identification of artifact compounds. (AID 1845220); also: nearly all actives have a fitted effect of over 60% in size;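 as to activity change, negative = inhibition: series mostly up to about 54 µM; plate controls were DMSO vehicle for no effect and no enzyme for full effect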
How it was run: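 qHTS, 15 min compound preincubation with substrate (10 uM luciferin, 10 uM ATP) at RT, then 10 nM FLuc; 5 min; luminescence; % inhibition vs no-enzyme/DMSO controls, 4-parameter Hill fit.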

[4] = Primary fluorescence-based thiol-reactive (MSTI) qHTS assay for identification of artifact compounds. (AID 1845221); also: nearly all actives have a fitted effect of over 65% in size; also: potency is read from the fitted curve at half-maximal effect;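 as to activity change, negative = thiol reactive: series mostly up to about 54 µM; thiol-reactive compounds lower the probe fluorescence signal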
How it was run: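 Thiol-reactive compounds detected by quenching of 4 uM MSTI fluorescence (525/598 nm) after 1 h room-temperature dark incubation in PBS pH 7.4, 2% DMSO. qHTS titration; percent inhibition Hill-fitted against Acetyl-MSTI/MSTI controls.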

[5] = tested on: Nanoluciferase (engineered Oplophorus gracilirostris luciferase); assay: Primary Nanoluciferase (NLuc) qHTS assay for identification of artifact compounds. (AID 1845222); also: series mostly up to about 54 µM
How it was run: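 Luminescence read-out of secreted NLuc in S16 cell conditioned medium (1:55); compounds tested with 15 min RT preincubation, then Nano-Glo substrate 1:100, 5 min. % inhibition vs no-enzyme and DMSO controls, 4-parameter Hill fit.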

O=C(O)[C@H]1Cc2ccccc2CN1
inactive: outcome [1] inactive [at 4.49 µM] | activity change, negative = inhibition [2] 3.24% [at 4.52 µM] | outcome [3] inactive [at 6.45 µM] | activity change, negative = thiol reactive [4] -3.73% [at 6.41 µM] | activity, negative = inhibition [5] 0% [at 6.45 µM]

C/C1=C\CC(C)(C)/C=C/C/C(C(=O)O)=C/CC1
inactive: Potency [1] | Potency [2] | Potency [3] | Potency [4] | Potency [5]

CC(=O)O[C@H]1C[C@@H](O)C(C)(C)C2C[C@@H](OC(C)=O)[C@]3(C)C(CC[C@@]4(C)[C@H](c5ccoc5)OC(=O)[C@H]5O[C@]543)[C@]21C (stereo not given in full)
inactive: Potency [1] | Potency [2] | Potency [3] | Potency [4] | Potency [5]

C=C1[C@H](OC(C)=O)[C@H]2[C@@H](OC(C)=O)C(C)C[C@]2(OC(C)=O)C(=O)[C@H](C)/C=C/C(C)(C)C(=O)[C@H](OC(=O)C(C)C)[C@H]1OC(C)=O (stereo not given in full)
inactive: Potency [1] | Potency [2] | Potency [3] | Potency [4] | Potency [5]

C=CC1(C)CC=C2C(CCC3C(C)(C(=O)O)CCCC23C)C1 (stereo not given)
inactive: Potency [1] | Potency [2] | Potency [3] | Potency [4] | Potency [5]

Cc1cn(C[C@H](N)C(=O)O)c(=O)n(Cc2ccsc2C(=O)O)c1=O
inactive: Potency [1] | Potency [2] | Potency [3] | Potency [4] | Potency [5]

CC1(C)CC[C@]2(C(=O)O)CC[C@]3(C)C(=CCC4[C@@]5(C)C[C@H](O)[C@H](O[C@@H]6O[C@H](CO)[C@@H](O)[C@H](O)[C@H]6O)[C@@](C)(CO)C5[C@H](O)C[C@]43C)[C@@H]2C1 (stereo not given in full)
inactive: Potency [1] | Potency [2] | Potency [3] | Potency [4] | Potency [5]

C[C@@H]1CCC2C(C)(C)[C@H](O)[C@H](O)C[C@]2(C)[C@@]12Cc1c(O)cc3c(c1O2)CN(CCCC(=O)O)C3=O (stereo not given in full)
inactive: Potency [1] | Potency [2] | Potency [3] | Potency [4] | Potency [5]

CC1=C(C)C(=O)OC(C(C)C2C(O)CC3C4C5OC5C5(O)CC(OC6OC(CO)C(OC7OC(C)C(O)C(O)C7O)C(O)C6O)CC(O)C5(C)C4CCC32C)C1 (stereo not given)
inactive: Potency [1] | Potency [2] | Potency [3] | Potency [4] | Potency [5]

C=CC(C)(O)CC/C=C(\C)C(=O)O[C@@H]1[C@@H](O)[C@H](OC(C)(C=C)CC/C=C(\C)C(=O)O[C@@H]2O[C@H](CO)[C@@H](O)[C@H](O)[C@H]2O)O[C@H](CO)[C@H]1OC(=O)/C(C)=C/CCC(C)(O)C=C (stereo not given in full)
inactive: Potency [1] | Potency [2] | activity change, negative = inhibition [3] 0.429% [at 11.6 µM] | activity change, negative = thiol reactive [4] 71.6% [at 11.5 µM] | activity, negative = inhibition [5] 0.542% [at 11.6 µM]

COc1cc(/C=C/C(=O)O[C@@H]2C[C@@](O)(C(=O)O)C[C@@H](O)[C@@H]2O)ccc1O
inactive: Potency [1] | Potency [2] | Potency [3] | Potency [5]
active: Potency [4] 6.56 µM

COC(=O)C[C@H]1C(C)(C)[C@H](OC(=O)C(C)C)C2CC3=C4CC(=O)O[C@@H](c5ccoc5)[C@]4(C)CCC3[C@@]1(C)C2=O (stereo not given in full)
inactive: Potency [1] | Potency [2] | Potency [3] | Potency [4] | Potency [5]

CCCO[C@@H]1O[C@H](CO)[C@@H](O)[C@H](O)[C@H]1O[C@@H]1OC[C@@H](O)[C@H](O)[C@H]1O
inactive: Potency [1] | Potency [2] | Potency [3] | Potency [4] | Potency [5]

H-DPPDPDRFYGMM-NH2
inactive: Potency [1] | Potency [2] | Potency [3] | Potency [4] | Potency [5]

C[C@H](O)C(O)(C(=O)OCc1ccccc1NC(=O)CCC(N)C(=O)O)[C@H](C)O (stereo not given in full)
inactive: Potency [1] | Potency [2] | Potency [3] | Potency [4] | Potency [5]

CCCN(CCN1CCN(c2ccccc2OC)CC1)C1CCc2ncsc2C1 (stereo not given)
inactive: Potency [1] | Potency [2] | Potency [3] | Potency [4] | Potency [5]

C/C=C1/C[N+](C)([O-])C2Cc3c([nH]c4ccccc34)C(=O)CC1C2C(=O)OC (stereo not given)
inactive: Potency [1] | Potency [2] | Potency [3] | Potency [4] | Potency [5]

C/C=C(\C)C(=O)OC1C(C)C2(O)C3C=C(C)C(=O)C3CC(CO)=CC2C2C(C)(C)C12OC(C)=O (stereo not given)
inactive: Potency [1] | Potency [2] | Potency [3] | Potency [4] | Potency [5]

COc1cc(C)c(C(=O)O[C@@H]2[C@H](O)[C@@H](CO)O[C@H]2n2ccc(=O)[nH]c2=O)c(OC)c1
inactive: Potency [1] | Potency [2] | Potency [3] | Potency [4] | Potency [5]

C=C(C)[C@@H]1CC[C@]2(CO)CC[C@]3(C)[C@H](CC[C@@H]4[C@@]5(C)CC[C@H](O)C(C)(C)[C@@H]5CC[C@]43C)[C@@H]12
inactive: Potency [1] | Potency [2] | Potency [3] | Potency [4] | Potency [5]

C=C1CC[C@@H]2C(C)(C)CCC[C@@]2(C)[C@@H]1CC/C(=C/C(=O)OC)COC(C)=O
inactive: Potency [1] | Potency [2] | Potency [3] | Potency [4] | Potency [5]

COC(=O)C1=COC(OC2OC(CO)C(O)C(O)C2O)C2C(C)C(OC(=O)/C=C/c3ccc(O)cc3)C(O)C12 (stereo not given)
inactive: Potency [1] | Potency [2] | Potency [3] | Potency [5]
active: Potency [4] 11.6 µM

On1ncc(C2CCNCC2)c1-c1cccc(-c2ccccc2)c1
inactive: Potency [1] | Potency [2] | Potency [3] | Potency [4] | Potency [5]
